Measured values taken from PubChem BioAssay (NCATS).
“And” between values parts separate entries of the source, which are not always exact repeats. Identical values can stand only once. Records with an inconclusive call do not appear. Unmarked numbers belong to inactive results. The source made the active and inactive calls. Calls follow the shape of the dose curve; as a rule, active = well fitted curve in the direction sought with a large enough effect; inconclusive = small, poorly fitted or top-dose-only effect, or another doubt; inactive = no such curve, though single readings can be large; an effect the other way counts as inactive or inconclusive.
Also: nearly all actives have a fitted effect of over 40% in size.
Potency is read from the fitted curve at half-maximal effect.

Molecular target: Cytochrome P450 3A7 (Homo sapiens) (UniProt P24462)
Sequence (P24462 whole entry, looked up): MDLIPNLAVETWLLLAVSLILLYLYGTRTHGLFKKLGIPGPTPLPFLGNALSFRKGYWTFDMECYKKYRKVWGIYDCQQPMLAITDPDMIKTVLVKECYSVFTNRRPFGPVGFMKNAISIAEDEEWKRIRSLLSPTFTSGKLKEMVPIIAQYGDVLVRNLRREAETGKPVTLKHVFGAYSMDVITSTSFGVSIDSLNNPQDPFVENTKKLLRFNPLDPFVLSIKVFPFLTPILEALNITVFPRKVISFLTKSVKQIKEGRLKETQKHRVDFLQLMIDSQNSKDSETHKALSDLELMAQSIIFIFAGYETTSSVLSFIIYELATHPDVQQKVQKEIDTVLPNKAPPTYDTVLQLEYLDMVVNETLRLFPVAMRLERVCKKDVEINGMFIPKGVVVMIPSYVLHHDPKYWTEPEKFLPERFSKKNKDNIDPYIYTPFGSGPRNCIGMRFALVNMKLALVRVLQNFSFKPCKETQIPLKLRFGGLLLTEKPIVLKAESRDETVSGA
Assay: Cytochrome P450 family 3 subfamily A member 7 (CYP3A7) small molecule antagonists: luciferase biochemical qHTS assay (AID 1963596); as to activity change, negative = inhibition: % is scaled to controls: 0 for no effect and ±100 for the full control effect
Conditions: P450-Glo CYP3A7 enzyme luminescence, 1 h; series mostly up to 57.4 µM; activity change, negative = inhibition: at the top concentration
Outline: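 Compounds were screened in qHTS format for interference with CYP3A7 turnover of a proluciferin substrate. Reactions ran 1 h at room temperature after NADPH regeneration solution was added, then luciferin product was detected by luminescence.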
In the case of `CC(C)(C)NCC(O)COc1cccc2c1CCCC2=O` (stereo not drawn), the “activity change, negative = inhibition” value is reported as -10.3%. For `COc1cc2c3cc1Oc1cc(ccc1O)C[C@@H]1c4c(cc(OC)c(O)c4Oc4ccc(cc4)C[C@@H]3N(C)CC2)CC[N+]1(C)C`, the “activity change, negative = inhibition” value was -0.98%. In the case of `CCn1cc(C(=O)O)c(=O)c2cnc(N3CCNCC3)nc21`, the “activity change, negative = inhibition” value is reported as 27.7%. For `CCCCCCCCCCC(CO)CCCCCCCC` (stereo not drawn), the “activity change, negative = inhibition” value was -15.3%. In the case of `CC[N+](C)(CC)CCOC(=O)C1c2ccccc2Oc2ccccc21`, the “activity change, negative = inhibition” value is reported as 2.24%. In the case of `Nc1nc2ncc(CNc3ccc(C(=O)N[C@@H](CCC(=O)O)C(=O)O)cc3)nc2c(=O)[nH]1`, the “activity change, negative = inhibition” value is reported as 15.3%. In the case of `CCOc1cc(OCC)c(C(=O)CCC(=O)O)cc1OCC`, the “activity change, negative = inhibition” value is reported as -19.1%. For `COc1ccc(Sc2ccc(NC(=O)c3ccccc3Cl)cc2C#N)cc1`, the “activity change, negative = inhibition” value was 0%. With `Cc1c(C(C)C)c(=O)n(-c2ccccc2)n1C` the “activity change, negative = inhibition” value was 1.55%. For `CCN1CCN(Cc2ccc(NC(=O)Nc3ccc(Oc4cc(NC)ncn4)cc3)cc2C(F)(F)F)CC1`, the “activity change, negative = inhibition” value was 1.15%. With `NC(CO)(CO)CO` the “activity change, negative = inhibition” value was -15.5%. With `CN(C)[C@@H]1C(=O)C(C(N)=O)=C(O)[C@@]2(O)C(=O)C3=C(O)c4c(O)cccc4C[C@H]3C[C@@H]12` the “activity change, negative = inhibition” value was 3.29%. In the case of `CC(CC(C#N)(c1ccccc1)C(C)C)N(C)C` (stereo not drawn), the “activity change, negative = inhibition” value is reported as -10.5%. For `O=C(O)c1ccc[n+]([O-])c1`, the “activity change, negative = inhibition” value was 1.3%. In the case of `O=C(O)c1ccccn1`, the “activity change, negative = inhibition” value is reported as 21.3%. With `CC(=O)Nc1ncc([N+](=O)[O-])s1` the “activity change, negative = inhibition” value was -15.5%. In the case of `C[C@H]1CO[C@@H]2Cn3cc(C(=O)NCc4ccc(F)cc4F)c(=O)c(O)c3C(=O)N12`, the “activity change, negative = inhibition” value is reported as 20.7%. With `CCOC(=O)C(=O)CCCCCCl` the “activity change, negative = inhibition” value was -12.3%. In the case of `C[C@@H](c1ncncc1F)C(O)(Cn1cncn1)c1ccc(F)cc1F` (stereo partly drawn), the “activity change, negative = inhibition” value is reported as 13.5%. With `C[C@]12C=CC(=O)C=C1CC[C@@H]1[C@@H]2[C@@H](O)C[C@@]2(C)[C@H]1CC[C@]2(O)C(=O)COC(=O)CCC(=O)O` the “activity change, negative = inhibition” value was 21.3%. In the case of `CN(C)CCN1CCN(c2cccc(Cl)c2)C1=O`, the “activity change, negative = inhibition” value is reported as -2.76%. With `O=C(c1ccc(Cl)c([N+](=O)[O-])c1)N1CCN(c2ccccc2F)CC1` the “activity change, negative = inhibition” value was 9.37%. In the case of `OC1(c2ccccc2)CCNCC1`, the “activity change, negative = inhibition” value is reported as 2.72%. For `OC1(c2ccc(Cl)cc2)CCNCC1`, the “activity change, negative = inhibition” value was -17%. For `Nc1ccc(C(=O)Nc2ccccc2N)cc1`, the Potency was 17.4 µM (active). With `Cc1cc(=O)oc2cc(O[C@@H]3SC[C@@H](O)[C@H](O)[C@H]3O)ccc12` the “activity change, negative = inhibition” value was 34.1%. With `CC(C)c1cc2c(cc1S(=O)(=O)O)[C@@]1(C)CCC[C@@](C)(C(=O)O)[C@@H]1CC2` the “activity change, negative = inhibition” value was -3.28%. With `C[C@H](NC(CCc1ccccc1)C(=O)O)C(=O)N1CCC[C@H]1C(=O)O` (stereo partly drawn) the “activity change, negative = inhibition” value was -3.06%. With `N#CSCC(=O)O` the “activity change, negative = inhibition” value was -19.8%. With `CCCCC(O)/C=C(C)/C=C/C=C/C(=O)N1CCCC1=O` (stereo not drawn) the “activity change, negative = inhibition” value was 7.37%. With `CN1CCc2cc(Cl)c(O)cc2[C@@H](c2cccc3c2OCC3)C1` the “activity change, negative = inhibition” value was 0%. For `CCc1cc(Cl)c(OC)c(C(=O)NC[C@@H]2CCCN2CC)c1O`, the “activity change, negative = inhibition” value was -24.7%. For `CCc1cccc(CC)c1NC(=O)CN(CC(=O)O)CC(=O)O`, the “activity change, negative = inhibition” value was 21.6%. For `CN1C(=O)CC(c2ccccc2)C1=O` (stereo not drawn), the “activity change, negative = inhibition” value was -0.774%. In the case of `Cc1cccc(C)c1NC(=O)CC12CCCN1CCC2`, the “activity change, negative = inhibition” value is reported as 2.05%. With `O=C(/C=C/c1ccc(O)c(O)c1)O[C@@H]1C[C@@](OC(=O)/C=C/c2ccc(O)c(O)c2)(C(=O)O)C[C@@H](O)[C@@H]1O` the “activity change, negative = inhibition” value was -19.9%. With `CC1CN(c2cc3c(cc2F)c(=O)c(C(=O)O)cn3-c2ccc(F)cc2F)CCN1` (stereo not drawn) the activity change, negative = inhibition was 17% [at 4.83 µM]. With `O=C1Nc2cc(Cl)ccc2Oc2ccccc21` the “activity change, negative = inhibition” value was -15.4%. With `CC(C)(CO)[C@@H](O)C(=O)NCCCO` the “activity change, negative = inhibition” value was -8.82%. In the case of `COc1cc(N2CCC(N3CCN(C)CC3)CC2)ccc1Nc1ncnc(Nc2ccccc2S(=O)(=O)C(C)C)n1`, the “activity change, negative = inhibition” value is reported as 0%.

System: not listed separately
Assay: Viability qHTS for spleen associated tyrosine kinase inhibitor (SYKi) naive MV4-11 cells (AID 1963823)
Conditions: MV4-11 AML viability, CellTiter-Glo luminescence, 72 h; series mostly up to 45 µM; viability (% of control): at the top concentration
Outline: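 qHTS, SYK inhibitor-naive MV4-11; 500 cells/well; 72 hr compound exposure, 37 C; CellTiter-Glo added, 10 min RT; luminescence read.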
With `COc1cc2c3cc1Oc1cc(ccc1O)C[C@@H]1c4c(cc(OC)c(O)c4Oc4ccc(cc4)C[C@@H]3N(C)CC2)CC[N+]1(C)C` the “viability (% of control)” value was 100%. With `CCn1cc(C(=O)O)c(=O)c2cnc(N3CCNCC3)nc21` the “viability (% of control)” value was 82.8%. For `CCCCCCCCCCC(CO)CCCCCCCC` (stereo not drawn), the “viability (% of control)” value was 71.6%. With `CC[N+](C)(CC)CCOC(=O)C1c2ccccc2Oc2ccccc21` the “viability (% of control)” value was 7.55%. In the case of `Nc1nc2ncc(CNc3ccc(C(=O)N[C@@H](CCC(=O)O)C(=O)O)cc3)nc2c(=O)[nH]1`, the “viability (% of control)” value is reported as 73.4%. With `CCOc1cc(OCC)c(C(=O)CCC(=O)O)cc1OCC` the “viability (% of control)” value was 71.4%. For `Cc1c(C(C)C)c(=O)n(-c2ccccc2)n1C`, the “viability (% of control)” value was 76.4%. With `CCN1CCN(Cc2ccc(NC(=O)Nc3ccc(Oc4cc(NC)ncn4)cc3)cc2C(F)(F)F)CC1` the “viability (% of control)” value was 1.54%. For `NC(CO)(CO)CO`, the “viability (% of control)” value was 90%. In the case of `CN(C)[C@@H]1C(=O)C(C(N)=O)=C(O)[C@@]2(O)C(=O)C3=C(O)c4c(O)cccc4C[C@H]3C[C@@H]12`, the “viability (% of control)” value is reported as 77.3%. For `CC(CC(C#N)(c1ccccc1)C(C)C)N(C)C` (stereo not drawn), the “viability (% of control)” value was 79.5%. In the case of `O=C(O)c1ccc[n+]([O-])c1`, the “viability (% of control)” value is reported as 100%. For `O=C(O)c1ccccn1`, the “viability (% of control)” value was 79.5%. With `CC(=O)Nc1ncc([N+](=O)[O-])s1` the “viability (% of control)” value was 73.4%. In the case of `CCOC(=O)C(=O)CCCCCCl`, the “viability (% of control)” value is reported as 78.8%. For `C[C@@H](c1ncncc1F)C(O)(Cn1cncn1)c1ccc(F)cc1F` (stereo partly drawn), the “viability (% of control)” value was 74%. For `CN(C)CCN1CCN(c2cccc(Cl)c2)C1=O`, the “viability (% of control)” value was 82.4%. In the case of `OC1(c2ccccc2)CCNCC1`, the “viability (% of control)” value is reported as 85.7%. With `OC1(c2ccc(Cl)cc2)CCNCC1` the “viability (% of control)” value was 89.9%. For `Cc1cc(=O)oc2cc(O[C@@H]3SC[C@@H](O)[C@H](O)[C@H]3O)ccc12`, the “viability (% of control)” value was 89.8%. In the case of `CC(C)c1cc2c(cc1S(=O)(=O)O)[C@@]1(C)CCC[C@@](C)(C(=O)O)[C@@H]1CC2`, the “viability (% of control)” value is reported as 71.8%. In the case of `C[C@H](NC(CCc1ccccc1)C(=O)O)C(=O)N1CCC[C@H]1C(=O)O` (stereo partly drawn), the “viability (% of control)” value is reported as 84.4%. With `N#CSCC(=O)O` the “viability (% of control)” value was 76.6%. With `CCCCC(O)/C=C(C)/C=C/C=C/C(=O)N1CCCC1=O` (stereo not drawn) the “viability (% of control)” value was 72.6%. In the case of `CCc1cc(Cl)c(OC)c(C(=O)NC[C@@H]2CCCN2CC)c1O`, the “viability (% of control)” value is reported as 89.6%. For `CCc1cccc(CC)c1NC(=O)CN(CC(=O)O)CC(=O)O`, the “viability (% of control)” value was 57.6%. In the case of `CN1C(=O)CC(c2ccccc2)C1=O` (stereo not drawn), the “viability (% of control)” value is reported as 94.5%. With `Cc1cccc(C)c1NC(=O)CC12CCCN1CCC2` the “viability (% of control)” value was 115%. With `O=C(/C=C/c1ccc(O)c(O)c1)O[C@@H]1C[C@@](OC(=O)/C=C/c2ccc(O)c(O)c2)(C(=O)O)C[C@@H](O)[C@@H]1O` the “viability (% of control)” value was 79.8%. Work on `CC1CN(c2cc3c(cc2F)c(=O)c(C(=O)O)cn3-c2ccc(F)cc2F)CCN1` (stereo not drawn) yielded a viability (% of control) of 91.3% [at 4.97 µM]. For `O=C1Nc2cc(Cl)ccc2Oc2ccccc21`, the “viability (% of control)” value was 55%. With `CC(C)(CO)[C@@H](O)C(=O)NCCCO` the “viability (% of control)” value was 96.9%. With `COc1cc(N2CCC(N3CCN(C)CC3)CC2)ccc1Nc1ncnc(Nc2ccccc2S(=O)(=O)C(C)C)n1` the Potency was 1.16 µM (active) and 1.32 µM (active).
